“And” between values parts separate entries of the source, which are not always exact repeats. Equal entries are not always repeated. The source holds several records for some structures; these can differ, active in one and inactive in another. The source made the active and inactive calls. The calls were made as follows: active = hit-call score of the fitted dose curve at least 0.9, where 1 is the maximum; inactive = score below 0.9.

Read-out in test [1]: Vascular cell adhesion molecule 1 (VCAM1), VCAM1 (gene 7412)
As to the kind of experiment: BSK_BF4T_VCAM1: BioMAP Diversity Plus: BF4T Assay for Vascular cell adhesion molecule 1 (VCAM1) Biomarker Activity (AID 2284249). Conditions: primary human bronchial epithelial cells with fibroblasts. The method, then:
BSK_BF4T is a cell-based, multiplexed-readout assay that uses bronchial epithelial cells and dermal fibroblasts, a human vascular primary cell, with measurements taken at 24 hours after chemical dosing in a microplate: 96-well plate.BSK_BF4T_VCAM1 is an assay component measured in the BSK_BF4T assay. It measures VCAM-1 antibody related to regulation of gene expression using ELISA technology.Data from the assay component BSK_BF4T_VCAM1 was analyzed at the endpoint, BSK_BF4T_VCAM1, in the positive analysis fitting direction relative to DMSO as the negative control and baseline of activity. Using a type of binding reporter, gain or loss-of-signal activity can be used to understand protein changes. […]
(§1) The levels of cell surface (or secreted, indicated by the prefix "s") biomarker endpoints were measured by ELISA. Overt cytotoxicity to cells in confluent adherent cultures (all systems other than the BT system) was assessed by measuring total protein levels using sulforhodamine B (SRB) staining in parallel cultures at the time of biomarker measurements, indicated as SRB endpoints. For proliferation assays for adherent cell types, individual cell types are cultured at sub-confluence and relative cell numbers quantified by SRB staining at time points optimized for each system (48 h: 3C and CASM3C systems; 72 h: BT and HDF3CGF systems; 96 h: SAg system). […] Plates were read after 6 h.

Read-out in test [2]: Collagen I, COL1A1 (gene 1277)
As to the kind of experiment: BSK_hDFCGF_CollagenI: BioMAP Diversity Plus: hDFCGF Assay for Collagen I Biomarker Activity (AID 2284250). The following applies: primary human foreskin fibroblasts. The procedure, abridged:
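ELISA read-out of Collagen I in human dermal foreskin fibroblast cultures, 24 h after dosing. Gain of signal versus DMSO vehicle defines activity.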

Read-out in test [3]: Interferon-inducible T-cell alpha chemoattractant (ITAC), CXCL11 (gene 6373)
Description: BSK_hDFCGF_ITAC: BioMAP Diversity Plus: hDFCGF Assay for Interferon-inducible T-cell alpha chemoattractant (ITAC) Biomarker Activity (AID 2284251). Conditions: primary human foreskin fibroblasts. As to the method: BSK_hDFCGF is a cell-based, multiplexed-readout assay that uses foreskin fibroblast, a human skin primary cell, with measurements taken at 24 hours after chemical dosing in a 96-well plate.BSK_hDFCGF_ITAC is an assay component measured in the BSK_hDFCGF assay. It measures I-TAC antibody related to regulation of gene expression using ELISA technology.Data from the assay component BSK_hDFCGF_ITAC was analyzed at the endpoint, BSK_hDFCGF_ITAC, in the positive analysis fitting direction relative to DMSO as the negative control and baseline of activity. Using a type of binding reporter, gain or loss-of-signal activity can be used to understand protein changes. To generalize the intended target to other relatable targets, this assay endpoint is annotated to the 'cytokine' intended target family, where the subfamily is 'chemotactic factor'.
as §1, with “system). SRB was performed by staining cells with 0.1% SRB after fixation with 10% TCA and reading wells at 560 nm.Viability and proliferation of PBMC (T cells) was quantified by Alamar Blue reduction for the SAg and BT systems. […] Then, Alamar Blue (20 uL/well) (Invitrogen, Cat DAL1100) was added for 6 h, and the plates were read with a fluorescence microplate reader at 546/580 nm (excitation/emission).” for “system).”

Read-out in test [4]: Plasminogen activator inhibitor-1 (PAI1), SERPINE1 (gene 5054)
As to the kind of experiment: BSK_KF3CT_PAI1: BioMAP Diversity Plus: KF3CT Assay for Plasminogen activator inhibitor-1 (PAI1) Biomarker Activity (AID 2284252). The following applies: primary human keratinocytes with fibroblasts. The method, boiled down:
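Keratinocyte + dermal fibroblast co-culture (human primary); 24 h post-dose; PAI-1 by ELISA; gain-of-signal fit vs DMSO control.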

Read-out in test [5]: Monocyte Chemoattractant Protein-1 (MCP1), CCL2 (gene 6347)
Description: BSK_IMphg_MCP1: BioMAP Diversity Plus: IMphg Assay for Monocyte Chemoattractant Protein-1 (MCP1) Biomarker Activity (AID 2284253). The following applies: primary human endothelial cells with macrophages. The procedure, abridged:
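ELISA readout of MCP-1 at 24 hours in IMphg co-cultures of venular endothelial cells and macrophages, normalised to DMSO; parallel cultures stained with sulforhodamine B for overt cytotoxicity.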

Read-out in test [6]: Interleukin-8 (IL8), CXCL8 (gene 3576)
As to the kind of experiment: BSK_KF3CT_IL8: BioMAP Diversity Plus: KF3CT Assay for Interleukin-8 (IL8) Biomarker Activity (AID 2284254). The following applies: primary human keratinocytes with fibroblasts. The procedure, abridged: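 IL-8 by ELISA in primary human skin co-culture (keratinocytes plus fibroblasts) 24 h post-dose, DMSO as baseline. Cytotoxicity assessed in parallel by sulforhodamine B total-protein staining.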

Read-out in test [7]: Macrophage Inflammatory Protein-1 Alpha (MIP1a), CCL3 (gene 6348)
As to the kind of experiment: BSK_IMphg_MIP1a: BioMAP Diversity Plus: IMphg Assay for Macrophage Inflammatory Protein-1 Alpha (MIP1a) Biomarker Activity (AID 2284255). The following applies: primary human endothelial cells with macrophages. The method, boiled down: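 MIP-1a protein levels were quantified by ELISA after 24 h treatment of human endothelial cell–macrophage co-cultures, compared with DMSO. Parallel cultures were fixed with TCA and stained with 0.1% SRB to gauge overt cytotoxicity.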

Read-out in test [8]: Plasminogen activator inhibitor-1 (PAI1), SERPINE1 (gene 5054)
As to the kind of experiment: BSK_MyoF_PAI1: BioMAP Diversity Plus: MyoF Assay for Plasminogen activator inhibitor-1 (PAI1) Biomarker Activity (AID 2284256).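 As to outcome: PAI-1 protein level measured by ELISA in fibroblast cultures; PAI-1 read 24 h after compound addition.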 Conditions: primary human lung fibroblasts. As to the method:
BSK_MyoF is a cell-based, multiplexed-readout assay that uses lung fibroblasts, […], with measurements taken at 24 hours after chemical dosing in a microplate: 96-well plate.BSK_MyoF_PAI1 is an assay component measured in the BSK_MyoF assay. It measures PAI-1 antibody related to regulation of gene expression using ELISA technology.Data from the assay component BSK_MyoF_PAI1 was analyzed at the endpoint, BSK_MyoF_PAI1, in the positive analysis fitting direction relative to DMSO as the negative control and baseline of activity. Using a type of binding reporter, gain or loss-of-signal activity can be used to understand protein changes. To generalize the intended target to other relatable targets, this assay endpoint is annotated to the 'cytokine' intended target family, where the subfamily is 'plasmogen activator inhibitor'.
(§2) The levels of cell surface (or secreted, indicated by the prefix "s") biomarker endpoints were measured by ELISA. Overt cytotoxicity to cells in confluent adherent cultures (all systems other than the BT system) was assessed by measuring total protein levels using sulforhodamine B (SRB) staining in parallel cultures at the time of biomarker measurements, indicated as SRB endpoints. For proliferation assays for adherent cell types, individual cell types are cultured at sub-confluence and relative cell numbers quantified by SRB staining at time points optimized for each system (48 h: 3C and CASM3C systems; 72 h: BT and HDF3CGF systems; 96 h: SAg system). SRB was performed by staining cells with 0.1% SRB after fixation with 10% TCA and reading wells at 560 nm.Viability and proliferation of PBMC (T cells) was quantified by Alamar Blue reduction for the SAg and BT systems. For PBMC viability (referred to as PBMC Cytotoxicity within the assay endpoint names), cells were plated (75,000/well in a 96-well plate) and then chemical samples added for 1 h before addition of activators, SEB and TSST-1 (20 ng/mL final concentration each). Cells were incubated for 90 h. Then, Alamar Blue (20 uL/well) (Invitrogen, Cat DAL1100) was added for 6 h, and the plates were read with a fluorescence microplate reader at 546/580 nm (excitation/emission). For PBMC proliferation, cells were plated and activated as above but incubated for only 16 h prior to addition of Alamar Blue. Plates were read after 6 h.

Read-out in test [9]: CD69, CD69 (gene 969)
As to the kind of experiment: BSK_IMphg_CD69: BioMAP Diversity Plus: IMphg Assay for CD69 Biomarker Activity (AID 2284257). Conditions: primary human endothelial cells with macrophages. As to the method:
BSK_IMphg is a cell-based, multiplexed-readout assay that uses venular endothelial cells and macrophages, a human vascular primary cell, with measurements taken at 24 hours after chemical dosing in a microplate: 96-well plate.BSK_IMphg_CD69 is an assay component measured in the BSK_IMphg assay. It measures CD69 antibody related to regulation of gene expression using ELISA technology.Data from the assay component BSK_IMphg_CD69 was analyzed at the endpoint, BSK_IMphg_CD69, in the positive analysis fitting direction relative to DMSO as the negative control and baseline of activity. Using a type of binding reporter, gain or loss-of-signal activity can be used to understand protein changes. To generalize the intended target to other relatable targets, this assay endpoint is annotated to the 'cytokine' intended target family, where the subfamily is 'inflammatory factor'.
as §2, with “For PBMC viability (referred to as PBMC Cytotoxicity within the assay endpoint names), cells were plated (75,000/well in a 96-well plate) and then chemical samples added for 1 h before addition of activators, SEB and TSST-1 (20 ng/mL final concentration each). Cells were incubated for 90 h.” left out, “For PBMC proliferation, cells were plated and activated as above but incubated for only 16 h prior to addition of Alamar Blue.” left out

Read-out in test [10]: Eotaxin 3, CCL26 (gene 10344)
Description: BSK_BF4T_Eotaxin3: BioMAP Diversity Plus: BF4T Assay for Eotaxin 3 Biomarker Activity (AID 2284258). Conditions: primary human bronchial epithelial cells with fibroblasts. The method, boiled down:
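ELISA measurement of Eotaxin-3 after 24 h chemical exposure in a bronchial epithelial/dermal fibroblast co-culture, with DMSO as baseline. Parallel SRB staining (0.1% SRB after 10% TCA fixation, 560 nm) flagged overt cytotoxicity.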

On to `O=C(O)C(F)(F)C(F)(F)C(F)(F)C(F)(F)C(F)(F)C(F)(F)C(F)(F)F`, for which the result in test [1], in test [2], in test [3], in [4], in test [5] and in test [6] was inactive. For the same molecule, the outcome in test [7], in test [8], in test [9] and in test [10] was inactive.

`O=S(=O)(O)C(F)(F)C(F)(F)C(F)(F)C(F)(F)C(F)(F)C(F)(F)C(F)(F)C(F)(F)F`: the outcome in test [1], in test [2], in test [3], in test [5], in test [6] and in test [7] was inactive. Also, the result in test [8], in [9] and in test [10] was inactive. For the same molecule, the AC50 was 30 µM (active) and 38.1 µM (active) in test [3]; 24.4 µM (active) [middle of 4 runs] in [4]; 30 µM (active) in [9]; 17.2 µM (active) and 1.82 µM (active) in test [10].

As to `ClC1C(Cl)C(Cl)C(Cl)C(Cl)C1Cl` (stereo not given), in [8], the AC50 was 0.295 µM (active) and the result was inactive.

By AC50 is commonly meant the concentration at which the activity in the assay is half-maximal.

The values above are taken from PubChem BioAssay (EPA / NIEHS).
